# Measurements as given in the supplement of paper PMC4466140.
# Target: AgAbp1
# Assay: SPOT peptide array binding signal intensity (averaged, normalized) (arbitrary units (background-subtracted, floor 0; scale differs between SH3 domains)); higher = stronger binding of the SH3 domain to the peptide
# Protocol: (§1)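 GST-tagged SH3 domains from S. cerevisiae (Sc), A. gossypii (Ag), C. albicans (Ca) and S. pombe (Sp) were incubated at 10 ug/ml overnight at 4 C on cellulose SPOT membranes carrying 292 synthetic 15-mer peptides mined from the S. cerevisiae proteome (cysteines replaced by serines). Binding was detected with anti-GST antibody, HRP secondary and chemiluminescence, quantified with Genespotter, and reported as normalized spot intensities averaged over biological replicates.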
row,Binder,SPOT peptide array binding signal intensity
1,HGKRRAPLLLAKLDV,19

# Target: AgBbc1
# Assay: as above
# Protocol: as §1
row,Binder,SPOT peptide array binding signal intensity
1,HGKRRAPLLLAKLDV,2

# Target: AgBem1-D1
# Assay: as above
# Protocol: as §1
row,Binder,SPOT peptide array binding signal intensity
1,HGKRRAPLLLAKLDV,26

# Target: AgBzz1-D1
# Assay: as above
# Protocol: as §1
row,Binder,SPOT peptide array binding signal intensity
1,HGKRRAPLLLAKLDV,82

# Target: AgBzz1-D2
# Assay: as above
# Protocol: as §1
row,Binder,SPOT peptide array binding signal intensity
1,HGKRRAPLLLAKLDV,34.5

# Target: AgCyk3
# Assay: as above
# Protocol: as §1
row,Binder,SPOT peptide array binding signal intensity
1,HGKRRAPLLLAKLDV,7

# Target: AgFus1
# Assay: as above
# Protocol: as §1
row,Binder,SPOT peptide array binding signal intensity
1,HGKRRAPLLLAKLDV,93

# Target: AgHof1
# Assay: as above
# Protocol: as §1
row,Binder,SPOT peptide array binding signal intensity
1,HGKRRAPLLLAKLDV,13.5

# Target: AgHse1
# Assay: as above
# Protocol: as §1
row,Binder,SPOT peptide array binding signal intensity
1,HGKRRAPLLLAKLDV,145

# Target: AgLsb1
# Assay: as above
# Protocol: as §1
row,Binder,SPOT peptide array binding signal intensity
1,HGKRRAPLLLAKLDV,≤ 0

# Target: AgLsb4
# Assay: as above
# Protocol: as §1
row,Binder,SPOT peptide array binding signal intensity
1,HGKRRAPLLLAKLDV,29.5

# Target: AgMyo5
# Assay: as above
# Protocol: as §1
row,Binder,SPOT peptide array binding signal intensity
1,HGKRRAPLLLAKLDV,3

# Target: AgNbp2
# Assay: as above
# Protocol: as §1
row,Binder,SPOT peptide array binding signal intensity
1,HGKRRAPLLLAKLDV,58

# Target: AgRvs167
# Assay: as above
# Protocol: as §1
row,Binder,SPOT peptide array binding signal intensity
1,HGKRRAPLLLAKLDV,6.67

# Target: AgSho1
# Assay: as above
# Protocol: as §1
row,Binder,SPOT peptide array binding signal intensity
1,HGKRRAPLLLAKLDV,6

# Target: AgSla1-D1-D2
# Assay: as above
# Protocol: as §1
row,Binder,SPOT peptide array binding signal intensity
1,HGKRRAPLLLAKLDV,94.5

# Target: AgSla1-D3
# Assay: as above
# Protocol: as §1
row,Binder,SPOT peptide array binding signal intensity
1,HGKRRAPLLLAKLDV,20

# Target: CaAbp1-D1
# Assay: as above
# Protocol: as §1
row,Binder,SPOT peptide array binding signal intensity
1,HGKRRAPLLLAKLDV,499

# Target: CaAbp1-D2
# Assay: as above
# Protocol: as §1
row,Binder,SPOT peptide array binding signal intensity
1,HGKRRAPLLLAKLDV,238

# Target: CaBbc1
# Assay: as above
# Protocol: as §1
row,Binder,SPOT peptide array binding signal intensity
1,HGKRRAPLLLAKLDV,57.8

# Target: CaBem1-D1
# Assay: as above
# Protocol: as §1
row,Binder,SPOT peptide array binding signal intensity
1,HGKRRAPLLLAKLDV,44

# Target: CaBzz1-D1
# Assay: as above
# Protocol: as §1
row,Binder,SPOT peptide array binding signal intensity
1,HGKRRAPLLLAKLDV,94

# Target: CaBzz1-D2
# Assay: as above
# Protocol: as §1
row,Binder,SPOT peptide array binding signal intensity
1,HGKRRAPLLLAKLDV,51.8

# Target: CaCyk3
# Assay: as above
# Protocol: as §1
row,Binder,SPOT peptide array binding signal intensity
1,HGKRRAPLLLAKLDV,37

# Target: CaFus1
# Assay: as above
# Protocol: as §1
row,Binder,SPOT peptide array binding signal intensity
1,HGKRRAPLLLAKLDV,312

# Target: CaHof1
# Assay: as above
# Protocol: as §1
row,Binder,SPOT peptide array binding signal intensity
1,HGKRRAPLLLAKLDV,≤ 0

# Target: CaHse1
# Assay: as above
# Protocol: as §1
row,Binder,SPOT peptide array binding signal intensity
1,HGKRRAPLLLAKLDV,7.75

# Target: CaLsb1
# Assay: as above
# Protocol: as §1
row,Binder,SPOT peptide array binding signal intensity
1,HGKRRAPLLLAKLDV,0.25

# Target: CaLsb4
# Assay: as above
# Protocol: as §1
row,Binder,SPOT peptide array binding signal intensity
1,HGKRRAPLLLAKLDV,26

# Target: CaMyo5
# Assay: as above
# Protocol: as §1
row,Binder,SPOT peptide array binding signal intensity
1,HGKRRAPLLLAKLDV,4

# Target: CaNbp2
# Assay: as above
# Protocol: as §1
row,Binder,SPOT peptide array binding signal intensity
1,HGKRRAPLLLAKLDV,1060

# Target: CaRvs167
# Assay: as above
# Protocol: as §1
row,Binder,SPOT peptide array binding signal intensity
1,HGKRRAPLLLAKLDV,7.67

# Target: CaRvs167-3
# Assay: as above
# Protocol: as §1
row,Binder,SPOT peptide array binding signal intensity
1,HGKRRAPLLLAKLDV,17.5

# Target: CaSho1
# Assay: as above
# Protocol: as §1
row,Binder,SPOT peptide array binding signal intensity
1,HGKRRAPLLLAKLDV,95

# Target: CaSla1-D1-D2
# Assay: as above
# Protocol: as §1
row,Binder,SPOT peptide array binding signal intensity
1,HGKRRAPLLLAKLDV,122

# Target: CaSla1-D3
# Assay: as above
# Protocol: as §1
row,Binder,SPOT peptide array binding signal intensity
1,HGKRRAPLLLAKLDV,8.75

# Target: ScAbp1
# Assay: as above
# Protocol: as §1
row,Binder,SPOT peptide array binding signal intensity
1,HGKRRAPLLLAKLDV,50

# Target: ScBbc1
# Assay: as above
# Protocol: as §1
row,Binder,SPOT peptide array binding signal intensity
1,HGKRRAPLLLAKLDV,12.2

# Target: ScBem1-D1
# Assay: as above
# Protocol: as §1
row,Binder,SPOT peptide array binding signal intensity
1,HGKRRAPLLLAKLDV,30

# Target: ScBzz1-D1
# Assay: as above
# Protocol: as §1
row,Binder,SPOT peptide array binding signal intensity
1,HGKRRAPLLLAKLDV,21.5

# Target: ScBzz1-D2
# Assay: as above
# Protocol: as §1
row,Binder,SPOT peptide array binding signal intensity
1,HGKRRAPLLLAKLDV,27

# Target: ScCyk3
# Assay: as above
# Protocol: as §1
row,Binder,SPOT peptide array binding signal intensity
1,HGKRRAPLLLAKLDV,102

# Target: ScFus1
# Assay: as above
# Protocol: as §1
row,Binder,SPOT peptide array binding signal intensity
1,HGKRRAPLLLAKLDV,136

# Target: ScHof1
# Assay: as above
# Protocol: as §1
row,Binder,SPOT peptide array binding signal intensity
1,HGKRRAPLLLAKLDV,0.5

# Target: ScHse1
# Assay: as above
# Protocol: as §1
row,Binder,SPOT peptide array binding signal intensity
1,HGKRRAPLLLAKLDV,732

# Target: ScLsb1
# Assay: as above
# Protocol: as §1
row,Binder,SPOT peptide array binding signal intensity
1,HGKRRAPLLLAKLDV,≤ 0

# Target: ScLsb2
# Assay: as above
# Protocol: as §1
row,Binder,SPOT peptide array binding signal intensity
1,HGKRRAPLLLAKLDV,≤ 0

# Target: ScLsb3
# Assay: as above
# Protocol: as §1
row,Binder,SPOT peptide array binding signal intensity
1,HGKRRAPLLLAKLDV,16.5

# Target: ScLsb4
# Assay: as above
# Protocol: as §1
row,Binder,SPOT peptide array binding signal intensity
1,HGKRRAPLLLAKLDV,≤ 0

# Target: ScMyo3
# Assay: as above
# Protocol: as §1
row,Binder,SPOT peptide array binding signal intensity
1,HGKRRAPLLLAKLDV,1

# Target: ScMyo5
# Assay: as above
# Protocol: as §1
row,Binder,SPOT peptide array binding signal intensity
1,HGKRRAPLLLAKLDV,5.5

# Target: ScNbp2
# Assay: as above
# Protocol: as §1
row,Binder,SPOT peptide array binding signal intensity
1,HGKRRAPLLLAKLDV,210

# Target: ScPex13
# Assay: as above
# Protocol: as §1
row,Binder,SPOT peptide array binding signal intensity
1,HGKRRAPLLLAKLDV,≤ 0

# Target: ScRvs167
# Assay: as above
# Protocol: as §1
row,Binder,SPOT peptide array binding signal intensity
1,HGKRRAPLLLAKLDV,11.3

# Target: ScSho1
# Assay: as above
# Protocol: as §1
row,Binder,SPOT peptide array binding signal intensity
1,HGKRRAPLLLAKLDV,186

# Target: ScSla1-D1-D2
# Assay: as above
# Protocol: as §1
row,Binder,SPOT peptide array binding signal intensity
1,HGKRRAPLLLAKLDV,126

# Target: ScSla1-D3
# Assay: as above
# Protocol: as §1
row,Binder,SPOT peptide array binding signal intensity
1,HGKRRAPLLLAKLDV,20.5

# Target: SpAbp1-D1
# Assay: as above
# Protocol: as §1
row,Binder,SPOT peptide array binding signal intensity
1,HGKRRAPLLLAKLDV,55

# Target: SpBbc1
# Assay: as above
# Protocol: as §1
row,Binder,SPOT peptide array binding signal intensity
1,HGKRRAPLLLAKLDV,0.5

# Target: SpBzz1-D1
# Assay: as above
# Protocol: as §1
row,Binder,SPOT peptide array binding signal intensity
1,HGKRRAPLLLAKLDV,204

# Target: SpBzz1-D2
# Assay: as above
# Protocol: as §1
row,Binder,SPOT peptide array binding signal intensity
1,HGKRRAPLLLAKLDV,≤ 0
2,LLIRWLILMPLVGSR,13.5

# Target: SpCyk3
# Assay: as above
# Protocol: as §1
row,Binder,SPOT peptide array binding signal intensity
1,HGKRRAPLLLAKLDV,18
2,LLIRWLILMPLVGSR,25

# Target: SpHof1
# Assay: as above
# Protocol: as §1
row,Binder,SPOT peptide array binding signal intensity
1,HGKRRAPLLLAKLDV,31.2
2,LLIRWLILMPLVGSR,306

# Target: SpHof1-2
# Assay: as above
# Protocol: as §1
row,Binder,SPOT peptide array binding signal intensity
1,HGKRRAPLLLAKLDV,4.25
2,LLIRWLILMPLVGSR,75.2

# Target: SpHof1-3
# Assay: as above
# Protocol: as §1
row,Binder,SPOT peptide array binding signal intensity
1,HGKRRAPLLLAKLDV,242
2,LLIRWLILMPLVGSR,2420

# Target: SpHse1
# Assay: as above
# Protocol: as §1
row,Binder,SPOT peptide array binding signal intensity
1,HGKRRAPLLLAKLDV,235
2,LLIRWLILMPLVGSR,2700

# Target: SpLsb1
# Assay: as above
# Protocol: as §1
row,Binder,SPOT peptide array binding signal intensity
1,HGKRRAPLLLAKLDV,≤ 0
2,LLIRWLILMPLVGSR,2

# Target: SpLsb4
# Assay: as above
# Protocol: as §1
row,Binder,SPOT peptide array binding signal intensity
1,HGKRRAPLLLAKLDV,21.5
2,LLIRWLILMPLVGSR,341

# Target: SpMyo1
# Assay: as above
# Protocol: as §1
row,Binder,SPOT peptide array binding signal intensity
1,HGKRRAPLLLAKLDV,2
2,LLIRWLILMPLVGSR,18

# Target: SpNbp2
# Assay: as above
# Protocol: as §1
row,Binder,SPOT peptide array binding signal intensity
1,HGKRRAPLLLAKLDV,63.5
2,LLIRWLILMPLVGSR,1450

# Target: SpPex13
# Assay: as above
# Protocol: as §1
row,Binder,SPOT peptide array binding signal intensity
1,HGKRRAPLLLAKLDV,10
2,LLIRWLILMPLVGSR,232

# Target: SpRvs167
# Assay: as above
# Protocol: as §1
row,Binder,SPOT peptide array binding signal intensity
1,HGKRRAPLLLAKLDV,≤ 0
2,LLIRWLILMPLVGSR,37.7

# Target: SpSla1-D1-D2
# Assay: as above
# Protocol: as §1
row,Binder,SPOT peptide array binding signal intensity
1,HGKRRAPLLLAKLDV,≤ 0
2,LLIRWLILMPLVGSR,≤ 0

# Target: SpSla1-D3
# Assay: as above
# Protocol: as §1
row,Binder,SPOT peptide array binding signal intensity
1,HGKRRAPLLLAKLDV,2
2,LLIRWLILMPLVGSR,120
